This passage reports activity change results from PubChem BioAssay AID720553 (National Center for Advancing Translational Sciences (NCATS), 2013).

Hit rate of the full screen: of about 340,000 compounds, about 3,300 (0.97%) were called active. The sample holds actives, similar compounds and a random draw of the others, so the mix is not that of the screen.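 How the source made its calls: active means maximum activity change below -70%; inconclusive means maximum activity change from -70% to -50%; inactive means maximum activity change above -50%.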
On the % scale 0 is the no-effect control and ±100 the full control effect.

In this experiment the test system is Potassium voltage-gated channel subfamily H member 2, brain isoform KCNH2 3.1 (human). Nature of the experiment: qHTS for Inhibitors of KCHN2 3.1: Mutant qHTS. Conditions: U2OS KCNH2 3.1, thallium flux FluxOr; active compounds read low. Put shortly:
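U2OS cells transduced with KCNH2 3.1 mutant virus (1.77 x 10^8 /mL, 4 h), plated overnight at 37 C, loaded 45 min with FluxOr dye plus Red40 quencher. Thallium flux rate constant from kinetic reads after stimulation buffer, normalised to controls.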
Background: Quantitative high-throughput screening tests each substance at several concentrations.
As to `CCc1ccccc1OCC(=O)Nc1nnc(C2CC2)s1`, the activity change was -8.55% (inactive).

For the compound `O=S(=O)(c1cccs1)N1CCN(Cc2ccccc2)CC1`, the activity change is -4.85% (inactive).

Turning to `O=C(CCc1ccc(O)cc1)NN=Cc1cc(Br)ccc1O`, the activity change is 1.97% (inactive).

Turning to `O[C@@H]1C[C@H](c2ccccc2)N(Cc2cccs2)C[C@H]1n1cc(C2CC2)nn1`, the activity change is -10.3% (inactive).

Consider `O=C(O)C(=Cc1ccc([N+](=O)[O-])cc1)CCc1ccccc1`, for which the activity change was -2.12% (inactive).

For the compound `CC1CCc2[nH]c3ccc(C(=O)N(C)CC(=O)Nc4cccc(F)c4)cc3c2C1` (stereo not drawn), the activity change is 13.3% (inactive).

Consider `COC(=O)C[C@H]1C[C@@H]2c3cc(N(C)C)ccc3O[C@@H]2[C@H](CO)O1`, for which the activity change is 2.06% (inactive).

As for `COc1cc(NC(=O)c2[nH]cnc2C(N)=O)cc(C(=O)Nc2cccc(C(F)(F)F)c2)c1`, the activity change is -24.6% (inactive).

For the compound `NC1=NC[C@@H](Cc2ccc(O)cc2)N1CC1CCCCC1`, the activity change was 19% (inactive).

For the compound `COCC(=O)Nc1c(C(=O)N2CCCC2)oc2ccccc12`, the activity change was 6.72% (inactive).

With `CCCCCCC(O)(CCN1CCCCC1)c1ccccc1` (stereo not drawn), the activity change is -21.6% (inactive).

Consider `CCn1ccnc1CN(C)Cc1nc(-c2ccc3c(c2)OCO3)no1`, for which the activity change is -1.19% (inactive).

In the case of `Cc1c(NC(=O)COC(=O)/C=C/c2cccc(F)c2)c(=O)n(-c2ccccc2)n1C`, the activity change is 1.3% (inactive).

In the case of `CCN(CC)C(=O)C1=C(C)N(Cc2ccc(F)cc2)C(=O)C(CC(=O)NCc2cccc3ccccc23)C1` (stereo not drawn), the activity change is 10.8% (inactive).

Take `CCOc1ccc(N(C)Cc2cc(=O)oc3ccc(OC)cc23)cc1`: the activity change was -0.899% (inactive).

Consider `CCCCCCN1C[C@@H](O)[C@H](n2cc(COC(=O)c3ccccc3)nn2)C[C@@H]1c1ccc(Cl)cc1`, for which the activity change is -8% (inactive).

With `Nc1nnc(SCC(=O)NC2CCCc3ccccc32)s1` (stereo not drawn), the activity change was -15.6% (inactive).

Consider `C[C@@H]1CN([C@H](C)CO)C(=O)CCCn2nncc2CO[C@@H]1CN(C)C(=O)OCc1ccccc1`, for which the activity change is 1.9% (inactive).

Turning to `Cc1ccc2nc(-c3ccc(NC(=O)c4cccnc4)cc3)oc2c1`, the activity change is -11.7% (inactive).

`C=CCn1nc(C(=O)OCC)cc1-c1sc(NC(=O)c2ccccc2)nc1C`: the activity change is 21.3% (inactive).

With `CCOC(=O)C1CCN(C(=O)c2ccc3c(=O)n4nc(Nc5ccccc5CC)sc4nc3c2)CC1`, the activity change was -6.19% (inactive).

On to `CCOc1ccc(S(=O)(=O)N2CCC(c3ccccc3)CC2)cc1C(=O)O`, for which the activity change was -0.0458% (inactive).

For `C=CCOc1ccccc1CNn1c(C)n[nH]c1=S`, the activity change was 3.24% (inactive).

For the compound `C[C@H]1CN(c2ccc(Br)cc2)C(=O)[C@@H]1CC(=O)Nc1ccc(Br)cc1`, the activity change was 0.444% (inactive).

In the case of `CC(C)Oc1ccc(/C=N/NC(=O)c2nnn(-c3nonc3N)c2CN(C)C2CCCCC2)cc1`, the activity change was -81.3% (active).

Consider `O=S1(=O)CCN(C2CCCCCCCCCCC2)CC1`, for which the activity change is -0.635% (inactive).

In the case of `COCOCCn1cc(CN2CCS(=O)(=O)N(Cc3ccc(-c4cccc(N(C)C)c4)cc3)C(CC(C)C)C2=O)nn1` (stereo not drawn), the activity change was -1.27% (inactive).

As for `O=C(COc1ccc([N+](=O)[O-])cc1Cl)Nc1ccc2[nH]c(=O)[nH]c2c1`, the activity change was -113% (active).

Take `CSCCC(NC(=O)COc1ccccc1)C(=O)N1CCN(c2cccc(C(F)(F)F)c2)CC1` (stereo not drawn): the activity change was -70% (active).

Consider `COC(=O)c1ccc(/C=N/NC(=O)C(=O)N2CCCCCC2)cc1`, for which the activity change was 2.79% (inactive).

As to `O=C(COC(=O)c1ccccc1Cl)NC1CCCCCCC1`, the activity change was -1.39% (inactive).

Consider `CCOc1ccc(S(=O)(=O)NCCC(=O)NNC(=O)c2ccc(F)cc2)cc1`, for which the activity change is 7.87% (inactive).

On to `O=C(Nc1ccc(S(=O)(=O)N2CCCCCC2)cc1)c1c(F)cccc1F`, for which the activity change was -17.5% (inactive).

For the compound `Cc1nnc(SC(C)C(=O)c2c[nH]c3ccccc23)n1C1CC1` (stereo not drawn), the activity change is -8.46% (inactive).

Consider `Cc1cc(Cl)ccc1C(=O)C1CCCN(C(=O)c2ccc3c(c2)OCO3)C1` (stereo not drawn), for which the activity change was 1.67% (inactive).

Regarding `CC1(C2CC2)NC(=O)N(CC(=O)N2CCN(c3ccccc3F)CC2)C1=O` (stereo not drawn), the activity change is 3.05% (inactive).

Take `O=C(COc1ccc(S(=O)(=O)N2CCCC2)cc1[N+](=O)[O-])N1CCCCC1`: the activity change was -5.01% (inactive).

Take `CCNC(=O)COc1cc(C)c(Br)c(C)c1`: the activity change was -198% (active).

On to `CCOCCCN(C)C1CCN(C(=O)c2oc3ccccc3c2NC(=O)Cc2cccc([N+](=O)[O-])c2)CC1`, for which the activity change was -104% (active).

For the compound `COc1cc(OC)cc(C(=O)Nc2ccc(-c3nc4ccccc4o3)c(O)c2)c1`, the activity change is -93.4% (active).

With `Cc1cc2c3ccccc3[nH]c(=O)n2n1`, the activity change is -1.28% (inactive).

Take `O=C1OCCC1=COCCCCOC=C1CCOC1=O`: the activity change was 5.66% (inactive).

For `C[C@H](NC(=O)c1nc[nH]c1C(=O)NCC(=O)OC(C)(C)C)c1ccccc1`, the activity change was -20.8% (inactive).

For `C[C@H](NC(=O)c1nc[nH]c1C(=O)NCC(=O)OC(C)(C)C)C(=O)OCc1ccccc1`, the activity change was -109% (active).

Consider `CCOc1cc(/C=N/NC(=O)c2c(C)nc3ccc(Cl)cn23)ccc1O`, for which the activity change was 6.54% (inactive).

Take `Cc1ccc(COc2ccc(/C=N/NC(=O)CN3CCCCC3)cc2)cc1`: the activity change is -108% (active).

As for `O=C1CCC(=O)N1CCC(=O)N(C(=O)NC1CCCCC1)C1CCCCC1`, the activity change was -16.1% (inactive).

Take `CC(=O)Nc1ccc(NC(=O)CCCNC(=O)c2ccc(Cl)cc2)cc1`: the activity change is 7.78% (inactive).

With `CN(C)/C=C(/C(=O)c1ccccc1)S(=O)(=O)c1ccc(Cl)cc1`, the activity change is 7.64% (inactive).

As for `CC(Oc1ccc(Cl)cc1)C(=O)OCC(=O)Nc1ncc(Cl)cc1Cl` (stereo not drawn), the activity change is -101% (active).

`CCCCC(=O)Nc1ccc(C(=O)Nc2cc(C(F)(F)F)ccc2Cl)cc1`: the activity change was -83.7% (active).

`CC(C)N1C(=O)N(c2ccccc2)C(C)(O)CC1(C)C` (stereo not drawn): the activity change is -71.4% (active).

Take `CC1=C(C(=O)OC2CCCCC2)C(c2ccccc2F)NC(=O)N1` (stereo not drawn): the activity change was 8.03% (inactive).

Take `CC1=C(C(=O)OCC2CCCCC2)C(c2ccc(F)cc2)NC(=O)N1` (stereo not drawn): the activity change is -100% (active).

On to `CCOC(=O)C1CCN(Cc2c(C(=O)N3CCOCC3)nc3c(C)cccn23)CC1`, for which the activity change was -6.64% (inactive).

Take `COc1ccc(Nc2nc(-c3ccccc3)cs2)cc1`: the activity change is -83.5% (active).

`Cc1ccc(Nc2nc(N)nc(CN3CCN(Cc4ccccc4)CC3)n2)cc1Cl`: the activity change is -99.4% (active).

On to `O=C(N/C(=C\c1ccc([N+](=O)[O-])cc1)C(=O)N1CCCCC1)c1ccco1`, for which the activity change was -4.37% (inactive).

In the case of `Cc1ccc(OCc2nnc(SC3CCc4ccccc4C3=O)n2C)cc1` (stereo not drawn), the activity change was -114% (active).

Take `CC(=O)c1ccc(NC(=S)N(Cc2ccccc2)C(C)C2CC2)cc1` (stereo not drawn): the activity change was -99.2% (active).

On to `CC(C)(C)c1ccc(C(=O)NCc2nnc(SCC(=O)N3CCCc4ccccc43)n2-c2ccccc2)cc1`, for which the activity change was -6.73% (inactive).

As to `O=C(Nc1cccc2ccccc12)NC1CC1`, the activity change is -0.285% (inactive).

On to `CCOC(=O)c1cc(-c2sc(NC(=O)c3ccccc3)nc2C)n(CCO)n1`, for which the activity change is -0.33% (inactive).

Consider `COc1ccc(-c2csc(Nc3cccc(C)n3)n2)cc1OC`, for which the activity change was -0.0615% (inactive).

Take `O=C(COc1ccc2c3c(c(=O)oc2c1)CCCC3)NCC(O)c1ccccc1` (stereo not drawn): the activity change was 10.4% (inactive).

Take `Cc1ccc(NC(=O)CN(C)C(=O)c2cccc(S(=O)(=O)N3CCCC3)c2)cc1`: the activity change was 4.37% (inactive).

Turning to `CC1(C)NC(=O)N(CC(=O)Nc2ccc(-c3ccccc3)cc2)C1=O`, the activity change is -11% (inactive).

Take `Cc1ccc(S(=O)(=O)/N=C2\C=C(NS(=O)(=O)c3ccc(C)cc3)C(=O)c3ccccc32)cc1`: the activity change was 17.4% (inactive).

Regarding `COc1ccc(-c2ccc3[nH]c4c(c3c2)CCN2C[C@H]3[C@H](C)ON(C)[C@H]3C[C@@H]42)cc1`, the activity change is -3.51% (inactive).

In the case of `OCC1OC(n2cnc3c(N4CCCC4)ncnc32)C(O)C1O` (stereo not drawn), the activity change is 3.35% (inactive).

For the compound `COc1ccc(S(=O)(=O)N(C)C)cc1NC(=O)COC(=O)c1n[nH]c2ccccc12`, the activity change was 9.12% (inactive).

As to `CCOc1ccc(NS(=O)(=O)c2ccc(C(=O)NCC3CCCO3)cc2)cc1` (stereo not drawn), the activity change was 3.29% (inactive).

Consider `CCOC(=O)N1CCN(C(=O)C2CCN(S(=O)(=O)c3cc(Cl)ccc3OCC)CC2)CC1`, for which the activity change is -0.753% (inactive).

As to `Cc1ccc(-c2ccc(CN3C(C(C)C)C(=O)N(Cc4cn(CCC5OCCCO5)nn4)CCS3(=O)=O)cc2)cc1` (stereo not drawn), the activity change is -5.44% (inactive).

`CNC(=O)C1CN(C(=O)c2cccc(S(=O)(=O)N3CCc4ccccc43)c2)c2ccccc2O1` (stereo not drawn): the activity change is -2.85% (inactive).

Regarding `COc1ccc(C2=NS(=O)(=O)N(C)C(C(=O)N(C)Cc3ccccc3)=C2)cc1`, the activity change was 7.33% (inactive).

Turning to `COc1ccc(CN2C(=O)C(CC(=O)NCCCCc3ccccc3)CC(C(=O)N3CCOCC3)=C2C)cc1` (stereo not drawn), the activity change is -14.3% (inactive).

With `O=C(CNC(=O)N1CC(=O)Nc2ccccc21)Nc1ccc(Br)cc1F`, the activity change is 2.32% (inactive).

With `O=C(NC1CCN(Cc2ccccc2)CC1)c1ccc(Oc2cc(Cl)cc(Cl)c2)o1`, the activity change is -84.5% (active).

`Cc1ccc2nc(N(CCN(C)C)C(=O)C3=COCCO3)sc2c1`: the activity change is -3.64% (inactive).

With `N#CCCC(C#N)(c1cccnc1)N1CCOCC1` (stereo not drawn), the activity change was 7.47% (inactive).

With `Cc1ccn(CC(=O)NC2CCCN(Cc3ccccc3F)C2)n1` (stereo not drawn), the activity change was 7.86% (inactive).

For `CN(Cc1c(F)cccc1Cl)C(=O)COC(=O)Cn1cnc2ccccc2c1=O`, the activity change was 2.53% (inactive).
